Test results taken from paper PMC5540273 (PLoS ONE, 2017).

What was measured:
Conditions in all cases: concentration: 1 μM, replicates: in singlicate; n = 1
GRK1 = test system: GRK1
GRK2 = test system: T1, GRK2
T1 construct: gene ADRBK1

GRK3 = test system: T2, GRK3
T2 construct: gene ADRBK2

GRK4 = test system: GRK4
GRK7 = test system: GRK7
GSK3A = test system: GSK3A
GSK3B = test system: GSK3B
HASPIN = test system: T3, HASPIN
T3 construct: gene GSG2

HCK = test system: HCK
HIPK1 = test system: HIPK1
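Further: KINOMEscan kinase panel screen.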

Compound	%Inh (GRK1) [%]	%Inh (GRK2) [%]	%Inh (GRK3) [%]	%Inh (GRK4) [%]	%Inh (GRK7) [%]	%Inh (GSK3A) [%]	%Inh (GSK3B) [%]	%Inh (HASPIN) [%]	%Inh (HCK) [%]	%Inh (HIPK1) [%]
O=C(NCCCN1CCCC1=O)c1cnc(NCc2cc(Cl)ccc2Cl)nc1NC1CCNCC1	33	2	22	0	68	0	0	0	3	5
CC(C)(C)c1ccc(-n2cnc3c(N)ncnc32)cc1 [SKF-97263]	3	0	0	24	0	31	4	64	13	19
Fc1cccc(COc2ccc(Nc3ncnc4nn5ccccc5c34)cc2Cl)c1 [GW689066]	0	0	30	0	0	0	0	63	0	0
N#Cc1ccc(Oc2ccc(Nc3ncnc4cc[nH]c34)cc2Cl)cc1	27	0	7	12	14	19	0	0	21	32
CCc1nc(-c2cccc(C)c2)c(-c2ccnc(NC(=O)c3ccccc3)c2)s1	0	25	7	0	17	0	0	0	27	25
CCn1c(-c2ccncc2)nc2cnccc21 [SB-735216]	11	4	63	45	24	9	30	57	7	10
COC(=O)c1c(-c2ccccc2)c2cc(Cl)ccc2c(=O)n1Cc1ccc(S(C)(=O)=O)cc1	0	0	15	12	15	0	0	27	14	14
Nc1nccc2scc(-c3ccc4c(c3)CCN4C(=O)Cc3cc(F)ccc3F)c12 [GSK2587663]	0	0	40	0	0	17	1	0	0	0
Cc1ccc(O)cc1Nc1cc(C(F)(F)F)nc2ccc(-c3ccncc3)cc12 [GW630823]	0	0	0	0	0	5	0	0	18	8
CN1c2ccc(-c3ccc(C(=O)NCCO)cc3)cc2-c2[nH]ncc2S1(=O)=O	4	0	0	1	22	8	32	21	16	67
Cn1ccc2ncnc(Oc3ccc(NC(=O)Nc4cccnc4)c(Cl)c3)c21	13	0	0	1	14	0	3	0	8	13
Oc1ccc2ncnc(Nc3ccc(OCc4ccccc4)cc3)c2c1 [GI262866]	7	0	6	18	0	0	0	17	0	0
CCCc1ccc(S(=O)(=O)NC2CCN(c3ccnc(Nc4ccc(OC)cc4)n3)C2)cc1 (stereo not drawn) [GSK1379737]	0	0	67	0	0	7	8	14	0	0
Cl.Cl.c1ccc(-c2cc3ccncc3cc2OC2CCNCC2)cc1 [GSK1122999]	0	0	0	9	10	21	18	89	0	5
COc1ccc(NC(=O)Nc2ccc(C)c(-c3ccc(C(=O)Nc4ccncc4)cc3)c2)cc1 [GSK1398475]	0	0	11	0	0	15	7	0	0	0
OCCOCCn1ccc2ncnc(Nc3ccc(Oc4cccc(Cl)c4)c(Cl)c3)c21	9	0	0	0	0	9	0	0	9	16
COc1ccc(-c2oc3ncnc(N)c3c2-c2ccc(OC)cc2)cc1 [SB-589132]	0	0	70	9	0	15	0	64	14	0

Compound	%Inh (GRK1) [%]	%Inh (GRK2) [%]	%Inh (GRK3) [%]	%Inh (GRK4) [%]	%Inh (GRK7) [%]	%Inh (GSK3A) [%]	%Inh (GSK3B) [%]	%Inh (HASPIN) [%]	%Inh (HCK) [%]	%Inh (HIPK1) [%]
CCC(CC)(CC)n1cnc2c(N)ncnc21 [SKF-97620]	40	16	0	8	14	0	35	9	9	17
Nc1nc(-c2ccc3c(N)n[nH]c3c2)cc(N2CCCCC2)n1 [GSK2228768]	0	0	30	0	0	0	0	0	0	0
Clc1cccc(-c2nc(Nc3ccncc3)c3ccccc3n2)c1 [GW873004]	10	0	0	0	0	0	0	50	26	43
Fc1ccc(Nc2nccc(-c3c(-c4ccc(Cl)cc4)nn4ncccc34)n2)cc1F [GW829058]	22	11	18	21	35	0	31	37	15	33
CCc1nc(-c2cccc(N(C)S(=O)(=O)c3ccccc3)c2)c(-c2ccnc(Nc3ccc(N4CCN(C(C)=O)CC4)nc3)n2)s1 [GSK1645895]	0	0	0	0	0	11	20	0	0	1
Cl.Fc1ccccc1COc1ccc(Nc2ncnc3ccc(-c4nnc(C(F)(F)F)o4)cc23)cc1Cl [GW424170]	0	0	0	0	0	17	0	0	0	1
Cl.O=S(=O)(c1cccc(F)c1)c1ccc(Nc2ncnc3cc(Br)sc23)cc1Cl [GSK306886]	4	0	0	0	0	21	31	0	0	0
O=C(Nc1ccccc1)Nc1ccc(Oc2ccc3nccn3n2)cc1	11	0	0	17	0	14	0	0	7	26
Cl.c1ccc(Cn2ccc3cc(Nc4ncnc5ccccc45)ccc32)cc1 [GW275568]	9	0	0	0	0	11	7	1	0	3
FC(F)(F)c1ccc(-c2cc(-c3c[nH]nc3-c3ccccn3)ccn2)cc1 [GW599550]	0	0	33	14	4	19	0	14	0	0
Cl.c1ccc(Cn2ncc3cc(Nc4ncnc5ccccc45)ccc32)cc1 [GW273749]	0	0	0	0	0	10	14	8	0	0
COc1ccc(Nc2nccc(N3CCC(NC(=O)Nc4ccc5c(c4)OCO5)C3)n2)cc1 (stereo not drawn) [GSK1379745]	13	0	20	15	0	0	7	13	0	0
CS(=O)(=O)CCNCc1nc(-c2ccc3ncnc(Nc4ccc(OCc5cccc(F)c5)c(Cl)c4)c3c2)cs1.Cl [GW583340]	0	0	28	0	0	0	1	0	0	0
CN1CCC(n2cnc(-c3ccc(F)cc3)c2-c2ccnc(NC3CCNCC3)n2)CC1 [SB-229482]	11	33	1	26	29	0	17	16	3	32
Cn1ccc2ncnc(Nc3ccc(Oc4cccc(Cl)c4)c(Cl)c3)c21	25	51	0	7	20	22	23	21	25	32
FC(F)(F)c1ccc(-c2nn3ncccc3c2-c2ccnc(Nc3cccc(C(F)(F)F)c3)n2)cc1 [GW828205]	11	0	0	25	0	1	10	0	10	39
